The values that follow come from PubChem BioAssay AID1628 (Sanford-Burnham Center for Chemical Genomics, 2009).

Each structure is given as a SMILES string. The whole screen tested about 190,000 compounds, of which about 930 (0.49%) were called active.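 The calls were made as follows: active = z-score of insulin promoter reporter brightness in nuclei below -3 at 5 µM, with at least 500 cells counted; inconclusive = wells with under 500 cells, flagged as toxic or sparse; inactive = the rest.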 The list shows a part of the results. Measured potencies and affinities stand elsewhere.

The nature of the experiment: insulin promoter down-regulators in MIN6 cells, imaging, high-content screening, mouse beta cells (AID 1628). Conditions: MIN6 insulin promoter GFP reporter, at 5 µM, stronger effect = lower value.
Take `Cc1c2ccccc2nc2c(F)c(NC(C)C)c(F)c(F)c12`: the z-score was 9.6 (inactive).

Turning to `O=C1C2C3C=CC(C3)C2C(=O)N1CCc1ccccc1` (centres undefined), the z-score was 3.33 (inactive).

Regarding `COc1ccc(CN(C(=O)c2ccc(-c3ccccc3)[nH]2)C(C(=O)NC(C)(C)C)c2ccncc2)cc1` (centres undefined), the z-score was 2.66 (inactive).

Take `COc1cccc(CN2CCN(C3CCN(c4cccc(C)c4C)CC3)CC2CCO)c1` (centres undefined): the z-score is -8.37 (active).

As to `C=CCn1c(-c2csc(-c3ccc(OC)c(OC)c3)n2)n[nH]c1=S`, the z-score is -3.05 (active).

With `COc1ccc(NC2=Nc3ccccc3N3C2=Nc2c(c(C)nn2-c2ccc(C)cc2)C3c2cccnc2)cc1` (centres undefined), the z-score was 3.08 (inactive).

With `c1ccc2c(c1)[nH]c1c(N3CCC4(CC3)OCCO4)ncnc12`, the z-score is -4.74 (active).

Turning to `COc1ccc(-c2n(Cc3ccccc3)c3ccccc3[n+]2Cc2ccccc2)cc1`, the z-score is -8.43 (active).

Regarding `Cn1c(C(=O)N2CCC(C(=O)N3CCN(Cc4ccc5c(c4)OCO5)CC3)CC2)cc2sccc21`, the z-score is 4.67 (inactive).

Consider `O=C(OCN1C(=O)c2ccccc2C1=O)c1ccco1`, for which the z-score was -1.25 (inactive).

For `Cc1nnsc1C(=O)N/N=C/c1ccc2ccccc2c1O`, the z-score is -4.07 (active).

`Cc1nn(Cc2ccccc2Cl)c2sc(C(=O)NCCCn3ccnc3)cc12`: the z-score is -4.53 (active).

On to `O=c1c2ccccc2c(C=Nc2ccccc2O)c(O)n1-c1nccs1`, for which the z-score was 4.35 (inactive).

On to `O=C(NCc1ccccn1)c1ccc(Cn2cc(Br)cn2)o1`, for which the z-score is -3.96 (active).

For the molecule `O=C(c1ccco1)N1CCN(C(=O)N2c3ccccc3Sc3ccccc32)CC1`, the z-score was -3.22 (active).

With `COC(=O)c1c(NC(=O)CN2CCN(Cc3ccc4c(c3)OCO4)CC2)sc(C)c1C`, the z-score was -5.05 (active).

Regarding `NC(=O)CC[C@@H]1NC(=O)[C@@H]2CCCN2C(=O)c2cc([N+](=O)[O-])cc(I)c2NCCCC[C@@H](C(=O)NC(CC(=O)O)C(N)=O)NC1=O` (some centres undefined), the z-score is -4.71 (active).

For the molecule `CN1C(=O)CC(N2CCN(Cc3ccc(Cl)cc3)CC2)C1=O` (centres undefined), the z-score was 3.88 (inactive).

`CC1CCN(S(=O)(=O)c2ccc(NC(=O)N3c4ccccc4Sc4ccccc43)cc2)CC1`: the z-score is -3.77 (active).

As for `CC(C)(C)C(=O)c1sc2nc(-c3cccs3)cc(C(F)(F)F)c2c1N`, the z-score is 13.8 (inactive).

For the molecule `CCOC(=O)CSc1nc2ccc(Nc3nc(N4CCOCC4)nc(N4CCOCC4)n3)cc2s1`, the z-score is -0.17 (inactive).

`CCn1c(Cn2nnc(-c3ccccc3)n2)nnc1SCC(=O)Nc1ccc(C(C)=O)cc1`: the z-score is 4.86 (inactive).

For `CC(=O)N1CCN(Cc2nc3cc(NC(=O)c4ccccc4)ccc3n2C)CC1`, the z-score was 3.37 (inactive).

As for `Cc1cccc(OCC(=O)NNC(=O)Nc2cccc(Cl)c2)c1C`, the z-score was -5.42 (active).

Consider `c1ccc(-n2ncc3c(N4CCN(c5ccccn5)CC4)nc(N4CCCCCC4)nc32)cc1`, for which the z-score is 4.11 (inactive).

Turning to `Cc1ccc(NC(=O)N(Cc2ccc3c(c2)OCO3)Cc2cc3cc4c(cc3[nH]c2=O)OCCO4)cc1`, the z-score is -5.39 (active).

Turning to `c1ccc(-c2ccc(-c3nccc4ccccc34)[nH]2)cc1`, the z-score was 4.38 (inactive).

Take `COc1ccccc1NC(=S)N(Cc1ccc(C)cc1)Cc1ccccn1`: the z-score is 1.92 (inactive).

As for `Cc1[nH]c2ccccc2c1C(=O)CN1CCCCC1C` (centres undefined), the z-score was -1.61 (inactive).

Consider `C=CCNC(=O)c1c2c(nc3ccccc13)-c1ccccc1CC2`, for which the z-score was 4.54 (inactive).

Regarding `CCCN(CCC)c1ccc(/C=C/c2ccc3cc(OCC)ccc3n2)cc1`, the z-score was 5.3 (inactive).

In the case of `CCC(c1nnnn1CCc1ccccc1)N(Cc1ccco1)Cc1cc2cc(C)cc(C)c2[nH]c1=O` (centres undefined), the z-score was -3.35 (active).

As for `COc1ccccc1CNC(=O)COC(=O)c1ccc(S(=O)(=O)N2CCCC2)cc1`, the z-score is -5.2 (active).

`Cc1nc(CN(C)C(=O)c2cc(COc3ccc4ncccc4c3)on2)cs1`: the z-score was -5.59 (active).

As to `CCOc1ccc2c(c1)C(C)=CC(C)(C)N2S(=O)(=O)c1ccc(C)cc1`, the z-score is -3.31 (active).

Regarding `CC(=O)Nc1ccc(C(=O)N/N=C/c2cc(Br)cc(Br)c2O)cc1`, the z-score is -3.57 (active).

As to `O=C(c1cccc([N+](=O)[O-])c1)N1CCCN(C(=O)c2cccc([N+](=O)[O-])c2)CC1`, the z-score was -7.17 (active).

For `O=C(COC(=O)c1cc(S(=O)(=O)N2CCOCC2)ccc1O)NCC1CCCO1` (centres undefined), the z-score is 3.77 (inactive).

As to `COc1cc(C2C(C#N)=C(C)NC3=C2C(=O)CC(C)(C)C3)ccc1O` (centres undefined), the z-score is -4.47 (active).

As for `COc1ccccc1C(=O)NC(=Nc1nc2ccccc2o1)NC(=O)c1ccccc1OC`, the z-score is -6.44 (active).

As for `COc1ccc(/C=C(\C#N)C(=O)OCC(=O)Nc2c(C)cccc2C(C)C)cc1`, the z-score is 3.36 (inactive).

For the molecule `COc1ccc(NC(=O)CCC(=O)OCc2ccc(Br)cc2)cc1`, the z-score was -5.13 (active).

On to `Nc1nc(-c2ccc(Cl)cc2)c(N=Nc2ccc(S(=O)(=O)N3CCOCC3)cc2)s1`, for which the z-score was 3.8 (inactive).

For the molecule `Cn1ccc(=S)c2ccccc21`, the z-score is 3.38 (inactive).

Regarding `CC(=O)c1c(N2CCOCC2)[nH]c(-c2ccccc2)nc1=S`, the z-score is 7.72 (inactive).

With `CCC(c1nnnn1C1CCCC1)N(Cc1cccs1)Cc1cc2cc(C)ccc2[nH]c1=O` (centres undefined), the z-score was -3.35 (active).

With `O=C1S/C(=C/c2ccc(N3CCOCC3)o2)C(=O)N1Cc1ccc(F)cc1`, the z-score is 11.4 (inactive).

On to `COc1cccc2c(=O)n(CC(=O)Nc3cccc(F)c3)ccc12`, for which the z-score is 3.43 (inactive).

`c1ccc2c(c1)CCN(CCCNc1nc3ccccc3n3cnnc13)C2`: the z-score was -3.05 (active).

Regarding `O=C(C1CC1)N1CCC(c2nc(-c3ccc(S(=O)(=O)NCC4CCCO4)cc3)no2)CC1` (centres undefined), the z-score was -7.53 (active).

`CCN(CC)c1ccc(/C=N/NC(=O)c2cccc(S(=O)(=O)N3CCOCC3)c2)c(O)c1`: the z-score was -6.39 (active).

On to `CCN1CCC2(CC1)N=C(c1ccc(F)cc1)C(=S)N2`, for which the z-score was 4.47 (inactive).

Consider `CCOC(=O)C1C(=O)C=C(/C=C/c2ccc(N(C)C)cc2)CC1c1ccccc1` (centres undefined), for which the z-score was 9.81 (inactive).

Turning to `CCOC(=O)CC1C(=O)NCCN1S(=O)(=O)c1ccc(Cl)cc1Cl` (centres undefined), the z-score was 3.29 (inactive).

On to `CCCN1C(=O)c2ccccc2NC1c1ccc(C)cc1` (centres undefined), for which the z-score is 2.64 (inactive).

For the molecule `CC(NC(=O)/C(C#N)=C1\N=C(NC(=O)c2cccs2)c2ccccc21)c1ccccc1` (centres undefined), the z-score was 3.96 (inactive).

`COC(=O)c1[nH]c2ccc(F)cc2c1NC(=O)CCN1CCN(Cc2ccc3c(c2)OCO3)CC1`: the z-score was -3.4 (active).

As for `CN(C)C(=O)C12CCC(C)(c3nc4ccccc4nc31)C2(C)C` (centres undefined), the z-score was 3.42 (inactive).

With `N#C/C(=C/c1ccc(N2CCCCCC2)o1)c1ccc(Cl)cc1`, the z-score was 16.2 (inactive).

On to `Cc1ccc2[nH]c3c(c2c1)CN(C(=O)CN1CCN(Cc2ccc4c(c2)OCO4)CC1)CC3`, for which the z-score was -3.96 (active).

Take `Cc1cc(/C=N/n2cnnc2)c(C)n1-c1cccc(C(=O)O)c1`: the z-score was 4.18 (inactive).

As to `O=S(=O)([O-])CCC[n+]1c(/C=C\Nc2ccccc2)oc2ccc(-c3ccccc3)cc21`, the z-score was 3.19 (inactive).

Regarding `CC(=O)c1n[nH]nc1Nc1nc(C)cc(C)n1`, the z-score is 0.61 (inactive).

As for `FC(F)(F)c1cccc(N2CCN(Cc3cccnc3)CC2)c1`, the z-score was -4.71 (active).

`CC1Cn2c(nnc2C23CC4CC(CC(C4)C2)C3)S1` (centres undefined): the z-score was -3.06 (active).

With `O=C(NCc1cn2ccccc2n1)c1ccco1`, the z-score is 3.67 (inactive).

Take `Cc1oc2ncnc(N)c2c1C`: the z-score was 0.96 (inactive).

Regarding `CCCOc1cc(N(CC)CC)ccc1/C=C(/C#N)c1nc2ccc(C)cc2[nH]1`, the z-score was 15.5 (inactive).

For `CCN(CC)c1ccc(/C=N/Nc2nc(C)cc(C)n2)cc1`, the z-score is -3.23 (active).

Take `Cn1cc(/C=C2\SC(=S)N(NC(=O)c3ccccc3Cl)C2=O)c2ccccc21`: the z-score is 7 (inactive).

As to `COc1ccc(CCNC(=S)Nc2ccc(C)cc2C)cc1`, the z-score is -3.98 (active).

`COC(=O)c1cc2occc2n1Cc1c(F)cccc1Cl`: the z-score was 3.08 (inactive).

With `O=C(CCn1c(=O)sc2ccccc21)Nc1cccnc1`, the z-score was 0.79 (inactive).

Turning to `CCOC(=O)c1sc(-c2ccccc2)cc1NC(=O)CSc1nnnn1C`, the z-score was -3.34 (active).

For `Cn1c(=O)c(N)c2c3c(c(Br)ccc31)C(=O)c1ccccc1-2`, the z-score is 16.9 (inactive).

Consider `N=c1c2c(-c3ccccc3)c(-c3ccccc3)oc2ncn1CCCN1CCOCC1`, for which the z-score is -3.3 (active).

With `CCN(C(=S)NCCOC)c1cccc2ccccc12`, the z-score was -3.13 (active).

In the case of `CCCOC(=O)c1ccc(NC(=O)c2cc(OC)c(OC)c(OC)c2Br)cc1`, the z-score is -3.3 (active).

For the molecule `CN1CCN(Cc2nc(N)nc(Nc3ccc4c(c3)OCCO4)n2)CC1`, the z-score was 4.73 (inactive).

As for `C/C(CC(=O)NCc1ccc(Cl)cc1)=N\NC(=O)Cc1ccccc1`, the z-score was -4.08 (active).

For `Oc1[nH]c2c(Cl)cc(Cl)cc2c1N=NC(=S)NCC1CCCO1` (centres undefined), the z-score is -3.65 (active).

On to `Cc1ccc(S(=O)(=O)CCSc2nc(C)cc(C(F)(F)F)c2C#N)cc1`, for which the z-score was 10.9 (inactive).

On to `Cc1ccc(Nc2nc(N3CCOCC3)c3ccccc3n2)cc1`, for which the z-score is -3.61 (active).

As for `COc1ccc(C(=O)/C=C/c2ccc(N(C)C)cc2)c(OC)c1`, the z-score was 15.9 (inactive).

With `Cc1cc(C(=O)COc2ccc(-c3nnco3)cc2)c(C)n1Cc1ccccc1`, the z-score is -4.66 (active).

Consider `CCc1ccc2[nH]c(=O)c(CN(Cc3ccc4c(c3)OCO4)Cc3nnnn3C3CCCC3)cc2c1`, for which the z-score is -5.41 (active).

On to `COc1cc(C(C(=O)NC(C)(C)C)N(Cc2ccccc2)C(=O)c2cnccn2)cc(OC)c1OC` (centres undefined), for which the z-score is -0.06 (inactive).

Take `CN(C)/C=C1/Nc2ccccc2C1=O`: the z-score is 4.71 (inactive).

In the case of `O=C(CSc1nc2ccc(Cl)cc2o1)NCc1ccc2c(c1)OCO2`, the z-score is 3.95 (inactive).

Consider `COc1ccc(N2CCN(C(=O)CSc3nc4c(c(=O)n(C)c(=O)n4C)n3C(C)C)CC2)cc1`, for which the z-score is -3.09 (active).

On to `NCC12CC3CC(C1)CC(CN)(C3)C2`, for which the z-score was 3.09 (inactive).

Take `O=c1c(Cl)c2oc3ccccc3nc-2c2ccccc12`: the z-score is 6.06 (inactive).

As to `C=CCn1c(-c2oc3nc(-c4ccccc4)cc(-c4ccccc4)c3c2N)n[nH]c1=S`, the z-score was 5.57 (inactive).

As for `COc1cc(Cl)c(C)cc1NC(=O)CN(C)Cc1cccc(OC)c1OC`, the z-score was 3.4 (inactive).
